Activity calls are given as the source filed them. The rule behind the calls is not given here.
Potency is the fitted concentration of half-maximal effect.

In this test the test system is HIV-1 nucleocapsid protein NCp7 (binding to TG oligonucleotide). As to the kind of experiment: HIV Nucleocapsid (AID 346).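 Note: potency is for inhibitors that block NC binding and lower polarization.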 The conditions noted are these: HIV-1 NC / fluorescein-TGTGTGTG probe, fluorescence polarization. The method, boiled down: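 Fluorescence polarization readout: labelled TG4xF oligo (10 nM) with 100 nM nucleocapsid protein, high-salt (250mM NaCl) Hepes pH 7.5 buffer containing zinc and fresh reducing agents. Compounds added by pin tool; incubation 1 hr, room temperature.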
A general note: Polarisation of emitted light reports the rotation of a fluorescent probe.
Regarding `CN(C)c1ccc(-c2nc(NCCc3cnc[nH]3)c3ccccc3n2)cc1`, the Potency was > 20 µM (inactive).

Regarding `Cn1c(=O)cnc2cnc(OCc3ccccc3)nc21`, the Potency is > 20 µM (inactive). With `CN(C)c1ncc2nc(-c3cccc(C#N)c3)c(=O)n(CCC#N)c2n1` the figure was > 20 µM (inactive). As for `O=C(Oc1ccccc1)N1CCC2(CC1)CN(c1ncccn1)C2`, the Potency was > 20 µM (inactive). `Cc1nc2cnc(Oc3ccccc3)nc2n(Cc2cccs2)c1=O`: the Potency is > 4 µM (inactive). Then `c1ccc(CNc2nc(-c3cccnc3)nc3ccccc23)cc1`, with > 20 µM (inactive); and `COCCn1c(=O)c(-c2ccc(OC)cc2)nc2cnc(Oc3ccc(OC)cc3)nc21`, with > 20 µM (inactive); and `O=c1c(-c2ccccc2)nc2cnc(N3CCOCC3)nc2n1C1CC1`, with > 20 µM (inactive). With `COc1cccc(-c2nccc(NCc3cccs3)n2)c1` the figure was > 20 µM (inactive); with `COCCn1c(=O)c(C)nc2cnc(N(C)C)nc21`, > 20 µM (inactive).

Turning to `COc1ccc(-c2nc3cnc(OC)nc3n(Cc3cccc(OC)c3)c2=O)cc1`, the Potency was > 20 µM (inactive). With `CC(C)CN1CC2(CCN(S(=O)(=O)c3ccccc3)CC2)C1` the figure was > 20 µM (inactive).

For `COc1ccc(-c2nc3cnc(N(C)C)nc3n(C)c2=O)cc1`, the Potency was > 4 µM (inactive). With `O=C(c1csnn1)N1CCC2(CCN(Cc3cc(C(F)(F)F)cc(C(F)(F)F)c3)CC2)CC1`, the Potency was > 20 µM (inactive). With `Cc1noc(C)c1C(=O)N1CCC2(CCCN(C(=O)NC(C)C)C2)CC1` the figure was > 20 µM (inactive); with `c1ccc2c(-n3ccnc3)nc(-c3ccoc3)nc2c1`, > 20 µM (inactive). With `Clc1ccccc1-c1ccc2ncnc(NC3CCNCC3)c2c1` the figure was > 20 µM (inactive); with `COc1ccc2[nH]cc(CCNc3ncncc3-c3cccc(C#N)c3)c2c1`, > 20 µM (inactive). As for `Cc1ccccc1-c1cc(Nc2ccc(F)cc2)ncn1`, the Potency is > 20 µM (inactive).

As to `COc1ccc(CNc2ncncc2-c2cccnc2)c(OC)c1`, the Potency was > 20 µM (inactive). As for `COc1cccc(-c2nc(NCc3ccccc3OC)c3ccccc3n2)c1`, the Potency is > 20 µM (inactive). In the case of `c1ccc(CNc2ccnc(-c3ccc4c(c3)OCO4)n2)cc1`, the Potency is > 20 µM (inactive). Then `COc1cccc(-c2nc(Nc3ccncc3)c3ccccc3n2)c1`, with > 20 µM (inactive); and `O=S(=O)(c1ccccc1)N1CCC2(CCN(c3ncccn3)CC2)CC1`, with > 20 µM (inactive). Then `N#Cc1cccc(NC(=O)N2CCC3(CC2)CCN(C(=O)c2csnn2)CC3)c1`, with > 20 µM (inactive).
